Assay [1] relates to Zika virus NS2B-NS3 protease (linked construct). In words: Primary screen NINDS Rhodamine qHTS for Zika virus inhibitors (AID 1347160). Further: nearly all actives have a fitted effect of over 55% in size. Further: potency means the concentration at half of the fitted maximal effect. Summed up: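 Each compound, titrated, sat 15 min with 25 nM linked protease before 1.5 microM Rhodamine110 substrate went in. Fluorescence gain over the next 15 min, in pH 8.0 Tris with Tween 20, gave Hill-fitted curves.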
The target in assay [2] is Calcium and integrin-binding protein 1 (Homo sapiens) (UniProt Q99828). The assay is described as follows: Primary qHTS for Identification of Calcium Integrin Binding Protein 1 (CIB1) Competitor (AID 1508620).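 Further: GST tagged CIB1 binding a fluorescein labelled alphaIIb integrin peptide tracer; top concentration of the series differs between compounds.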 Summed up: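 CIB1-GST (1 uM final) and compound incubated 15 min at room temperature before adding FITC-alphaIIb peptide tracer (100 nM final). Competition for binding read by fluorescence polarization (ex 480, em 540) after another 15 min at room temperature.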
Sequence of Calcium and integrin-binding protein 1 (Homo sapiens) (Q99828 whole entry, looked up): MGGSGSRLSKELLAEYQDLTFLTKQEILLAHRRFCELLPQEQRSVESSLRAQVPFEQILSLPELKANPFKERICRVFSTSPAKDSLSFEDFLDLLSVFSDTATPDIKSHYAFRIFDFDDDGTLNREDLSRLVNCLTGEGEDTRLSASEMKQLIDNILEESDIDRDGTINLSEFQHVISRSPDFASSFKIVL
(In general: Quantitative high-throughput screening tests each substance at several concentrations.)

The nature of assay [3]: Primary qHTS for inhibitors of nuclear receptor binding SET domain protein 2 (NSD2) in an isogenic RCH-ACV NSD2 p.E1099K mutant (9B) (AID 1645876). Further: potency means the concentration at half of the fitted maximal effect; nearly all actives have a fitted effect of over 70% in size.
For assay [4], the target named is Glutathione peroxidase 1 (Homo sapiens) (UniProt P07203). The assay is described as follows: Primary qHTS Assay for Inhibitors of Recombinant Selenoprotein Glutathione Peroxidase 1 (GPX1) (AID 1845191). Further: nearly all actives have a fitted effect of over 65% in size. The method, boiled down: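 NADPH consumption tracked by fluorescence at 340/450 nm between t=0 and t=15 min, room temperature. Final mix: 10 nM GPX1, 100 nM glutathione reductase, 1 mM GSH, 0.5 mM NADPH, 0.5 mM cumene hydroperoxide, 0.01% BSA; 30 min compound–enzyme preincubation.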
Sequence of Glutathione peroxidase 1 (Homo sapiens) (P07203 whole entry, looked up): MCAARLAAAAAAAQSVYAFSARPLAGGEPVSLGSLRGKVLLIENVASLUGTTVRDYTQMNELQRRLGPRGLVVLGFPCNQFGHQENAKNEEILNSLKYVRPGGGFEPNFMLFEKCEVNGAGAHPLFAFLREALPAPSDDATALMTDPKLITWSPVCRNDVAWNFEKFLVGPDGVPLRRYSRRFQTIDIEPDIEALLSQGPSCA

For assay [5], the target named is Phospholipid hydroperoxide glutathione peroxidase GPX4 (Homo sapiens) (UniProt P36969). In words: Primary qHTS Assay for Inhibitors of Recombinant Selenoprotein Glutathione Peroxidase 4 (GPX4) (AID 1845192). Further: nearly all actives have a fitted effect of over 65% in size. As to conditions: outcome: dose series up to 50 µM unless noted. The method, boiled down:
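NADPH consumption followed by fluorescence at 340/450 nm, t=0 and after 15 min at room temperature. Reaction started with cumene hydroperoxide (0.5 mM final) after 30 min compound–GPX4 preincubation; final 200 nM GPX4, 100 nM GR, 1 mM GSH, 0.5 mM NADPH.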

Assay [6] concerns the target Luciferin 4-monooxygenase (Photinus pyralis) (UniProt P08659). In words: Primary firefly luciferase (FLuc) qHTS assay for identification of artifact compounds. (AID 1845220). Further: nearly all actives have a fitted effect of over 60% in size. Summed up:
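FLuc 10 nM; luciferin 10 uM; ATP 10 uM; Tris-acetate pH 7.6, Mg-acetate 10 mM; 15 min RT preincubation; 5 min reaction; luminescence.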

Assay [7] in a line: Primary fluorescence-based thiol-reactive (MSTI) qHTS assay for identification of artifact compounds. (AID 1845221). Further: nearly all actives have a fitted effect of over 65% in size. Further: potency means the concentration at half of the fitted maximal effect. Summed up: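 First, 4 uM MSTI in 2% DMSO/PBS pH 7.4 was dispensed; next, compounds were added; then plates sat 1 h at room temperature without light. Finally, emission at 598 nm was recorded.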
Assay [8] deals with Nanoluciferase (engineered Oplophorus gracilirostris luciferase). In words: Primary Nanoluciferase (NLuc) qHTS assay for identification of artifact compounds. (AID 1845222).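 Further: NLuc secreted into diluted conditioned medium of S16 cells.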 Summed up: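 NLuc from S16 cell medium (1:55) plus test compounds, 15 min, room temperature. Luminescence after Nano-Glo (1:100) addition, 5 min.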
Another assay relates to C33A. In words: Primary qHTS to identify gynecologic anti-cancer compounds using libraries of approved drugs and bioactive compounds (AID 1345084). Further: nearly all actives have a fitted effect of over 55% in size. Further: potency means the concentration at half of the fitted maximal effect. The settings on record: Gynecologic cancer cell panel viability, ATPlite luminescence, 48 h; series mostly up to 57.5 µM. Summed up:
(§1)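 48 h compound exposure at 37 C, 5% CO2; five-point qHTS. ATPlite luminescence readout of cell ATP.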

For another assay, the system named is CASKI. Described as above. As to conditions: Gynecologic cancer cell panel viability, ATPlite luminescence, 48 h; series mostly up to 57.5 µM. The method, boiled down:
as §1
For orientation: Cellular ATP, detected with luciferase, serves as a proxy for viable cell number.

Another assay deals with Es-2. The assay is described as above. The settings on record: Gynecologic cancer cell panel viability, ATPlite luminescence, 48 h; series mostly up to 57.5 µM. Summed up: as §1
A further assay concerns HeLa. The assay is described as above. The settings on record: Gynecologic cancer cell panel viability, ATPlite luminescence, 48 h; series mostly up to 57.5 µM. Summed up: as §1
For the next assay, the system named is Hek293T. Described as above. As to conditions: Gynecologic cancer cell panel viability, ATPlite luminescence, 48 h, control line for the selectivity index; series mostly up to 57.5 µM. Summed up:
as §1

A further assay concerns JEG-3. Described as above. The settings on record: Gynecologic cancer cell panel viability, ATPlite luminescence, 48 h; series mostly up to 57.5 µM. Summed up: as §1
The subject of the next assay is OV90. The description is as above. As to conditions: Gynecologic cancer cell panel viability, ATPlite luminescence, 48 h; series mostly up to 57.5 µM. Summed up:
as §1

A further assay concerns PA-1. Described as above. As to conditions: Gynecologic cancer cell panel viability, ATPlite luminescence, 48 h; series mostly up to 57.5 µM. The method, boiled down:
as §1

The test system of another assay is Tov-21-G. The description is as above. As to conditions: Gynecologic cancer cell panel viability, ATPlite luminescence, 48 h; series mostly up to 57.5 µM. The method, boiled down:
as §1

A further assay concerns Tov112D. The description is as above. The settings on record: Gynecologic cancer cell panel viability, ATPlite luminescence, 48 h; series mostly up to 57.5 µM. The method, boiled down: as §1
A short description of assay [9]: Primary qHTS for inhibitors of nuclear receptor binding SET domain protein 2 (NSD2) in an RCH-ACV wild type WT cells (2C) (AID 1645877). Further: potency means the concentration at half of the fitted maximal effect; nearly all actives have a fitted effect of over 70% in size.
The nature of assay [10]: Primary redox qHTS assay for identification of artifact compounds. (AID 1845223). Summed up:
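Redox-cycling detection via DTT (250 uM final) oxidation coupled to Amplex Red (25 uM)/HRP (250 mU/mL) in HBSS. 15 min preincubation plus 30 min after DTT, room temperature. Ex/Em 525/598 nm; 4-parameter Hill fit against DMSO and 10 uM DA3003.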

Several values for one entry are separate records, joined by “and”; a condition that tells them apart may be missing. Equal entries are not always repeated. Values without a mark were called inactive. Inconclusive results are not listed. Activity calls are given as the source filed them. The call rests on the fitted dose curve; in most records, active means well fitted curve in the direction sought with a large enough effect; inconclusive means small, poorly fitted or top-dose-only effect, or another doubt; inactive means no such curve, though single readings can be large; an effect the other way counts as inactive or inconclusive.

Sequence of Phospholipid hydroperoxide glutathione peroxidase GPX4 (Homo sapiens) (P36969 whole entry, looked up): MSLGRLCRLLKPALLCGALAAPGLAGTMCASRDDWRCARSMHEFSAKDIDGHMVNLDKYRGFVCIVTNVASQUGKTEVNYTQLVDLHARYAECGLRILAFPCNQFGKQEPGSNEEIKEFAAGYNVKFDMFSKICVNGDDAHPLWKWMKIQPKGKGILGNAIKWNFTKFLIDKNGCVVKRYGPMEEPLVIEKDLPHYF

Regarding `CN(CCCNC(=O)c1ccc2nc3c(c(Cl)c2c1)CCCC3)Cc1ccccc1`, the Potency result in [1], in assay [4], in assay [5], in assay [6], in [7] and in assay [8] was “inactive” throughout. In addition, the Potency entry with C33A, in the assay on CASKI, in the assay with Es-2, in the assay with HeLa, with Hek293T and in the assay on JEG-3 was “inactive” in each case. In addition, the Potency result with OV90, in the assay with PA-1, with Tov-21-G and with Tov112D was “inactive” each time. In addition, in [2], the outcome was inactive. Besides, in [3], the Potency was 12.9 µM (active).

Consider `COc1cc(N2CCOCC2)ccc1Nc1ncc(F)c(Nc2ccccc2NS(C)(=O)=O)n1`, for which the Potency result in [1], in assay [4], in assay [5], in assay [6], in assay [8] and in assay [10] was “inactive” in each case. Also, the Potency entry in the assay on Es-2 was “inactive”. The outcome in assay [2] was inactive. The values for the Potency in [3], in assay [9] and in assay [7] were 8.17 µM (active), 8.17 µM (active) and 2.38 µM (active), respectively.

For the compound `CCCCn1c(-c2ccccc2)nc(-c2ccccc2)c1CN(Cc1ccc2c(c1)OCO2)Cc1ccc2c(c1)OCO2`, the Potency entry in assay [1], in [4], in assay [5], in assay [6], in assay [8] and in assay [10] was “inactive” each time. Besides, the Potency result with C33A, in the assay on Es-2, in the assay with HeLa, in the assay with Hek293T, in the assay on JEG-3 and in the assay with OV90 was “inactive” throughout. The Potency entry in the assay on PA-1, in the assay with Tov-21-G and in the assay with Tov112D was “inactive” in each case. Besides, the result in assay [2] was inactive. The Potency in [9] is 18.3 µM (active).

Turning to `Cc1ccc(CCCO)c(NCc2ccc3nc(NCCCN4CCOCC4)n(Cc4nc(C)ccc4O)c3c2)c1`, the Potency entry (in assay [1]; in assay [4]; in assay [5]; in assay [6]; in assay [8]; in the assay on C33A) was “inactive” throughout. In addition, the Potency result with CASKI, in the assay with Es-2, in the assay with HeLa, in the assay with Hek293T, in the assay on JEG-3 and with Tov-21-G was “inactive” throughout. For the same compound, the Potency entry in the assay with Tov112D was “inactive”. Moreover, in assay [2], the result was inactive. Besides, the Potency in [3] was 12.9 µM (active); in assay [9], 11.5 µM (active).

Regarding `COc1ccc(C2(CNC(=O)[C@](C)(Cc3c[nH]c4ccccc34)NC(=O)Nc3ccc([N+](=O)[O-])cc3)CCCCC2)nc1`, the Potency entry in assay [1], in [4], in assay [5], in assay [6], in assay [7] and in assay [8] was “inactive” in each case. Further, the Potency entry (in assay [10]; with C33A; in the assay on CASKI; in the assay on Es-2; in the assay with HeLa; in the assay on Hek293T) was “inactive” in each case. Besides, the Potency result with JEG-3, in the assay with OV90, in the assay with PA-1, with Tov-21-G and in the assay on Tov112D was “inactive” throughout. For the same compound, in [2], the outcome was inactive. For the same compound, the Potency in assay [9] is 20.5 µM (active).

Take `Cc1cc(CS(=O)(=O)c2ccccc2)cc(OCc2ccc(CN3CCC[C@@H]3CO)cc2)c1`: the Potency result in assay [1], in assay [4], in assay [5], in assay [6], in [7] and in assay [8] was “inactive” in each case. Besides, the Potency entry (in assay [10]; in the assay on CASKI; with Es-2; in the assay on HeLa) was “inactive” throughout. Moreover, the result in assay [2] was inactive. Moreover, the Potency was 12.9 µM (active) and 16.6 µM (active) in [3]; 18.3 µM (active) and 14.8 µM (active) in assay [9]; 25.1 µM (active) with OV90.

For the compound `CN(CC(=O)N(Cc1ccc(C2CCCCC2)cc1)c1ccc(C(=O)O)cc1)S(=O)(=O)c1c(F)c(F)c(F)c(F)c1F`, the Potency was 2.82 µM (active) in assay [1], 7.28 µM (active) in assay [3], 4.59 µM (active) in assay [9] and 25.1 µM (active) with JEG-3. In assay [2], the outcome was inactive. In addition, the Potency entry in [4], in assay [5], in [6], in assay [7], in assay [8] and in assay [10] was “inactive” in each case. Also, in the assay with Es-2, the Potency entry is “inactive”.
